Measurements: PubChem BioAssay (EPA / NIEHS)
Inconclusive results are not listed. Calls of active or inactive are those of the source. Rule for the calls, unless noted: active = hit-call score of the fitted dose curve at least 0.9, where 1 is the maximum; inconclusive = response in the unintended direction; inactive = score below 0.9.

What was measured:
[1] = biological target: Cellular tumor antigen p53 (Homo sapiens) (UniProt P04637); test: TOX21_p53_BLA_p2_ratio: Tox21 HCT-116 p53 Agonism Beta-lactamase Assay, Ratio, Phase 2 (AID 2283592)
Outline: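 HCT-116 cells with p53-responsive beta-lactamase reporter, 4000 cells/well, preincubated 5 h, then compound in DMSO (217-fold dilution) for 16 h at 37C. CCF4-AM substrate 2 h at room temperature; 460/530 nm emission ratio fitted upward versus DMSO.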

[2] = biological target: Cellular tumor antigen p53 (Homo sapiens) (UniProt P04637); test: TOX21_p53_BLA_p3_ratio: Tox21 HCT-116 p53 Agonism Beta-lactamase Assay, Ratio, Phase 3 (AID 2283596)
Outline: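 HCT116 p53-bla cells (4000/well) given compound in DMSO (217-fold dilution) after 5 h, incubated 16 h at 37C. CCF4-AM substrate 2 h at room temperature; 460/530 nm emission ratio, gain fitted against DMSO.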

[3] = biological target: Cellular tumor antigen p53 (Homo sapiens) (UniProt P04637); test: TOX21_p53_BLA_p5_ratio: Tox21 HCT-116 p53 Agonism Beta-lactamase Assay, Ratio, Phase 5 (AID 2283599)
Outline: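 Beta-lactamase reporter ratio (blue 460 nm over green 530 nm, 405 nm excitation) after 2 h CCF4-AM loading, in HCT-116 cells exposed 16 h at 37 C to compounds pinned at 217-fold dilution. Increases relative to DMSO baseline scored.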

[4] = biological target: Cellular tumor antigen p53 (Homo sapiens) (UniProt P04637); test: TOX21_p53_BLA_p4_ratio: Tox21 HCT-116 p53 Agonism Beta-lactamase Assay, Ratio, Phase 4 (AID 2283601)
Outline: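 Signal is the blue/green (460nm/530nm) ratio of cleaved versus uncleaved CCF4-AM substrate, read after 2 h substrate loading. Cells were HCT116 carrying the p53-responsive beta-lactamase reporter, dosed 16 h at 37C, 5% CO2; CellTiter-Glo measured in parallel.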

[5] = TOX21_p53_BLA_p5_viability: Viability Assessment in the Tox21 HCT-116 p53 Agonism Beta-lactamase Assay, Phase 5 (AID 2283600)
Outline: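 HCT-116 p53 beta-lactamase reporter cells, 4000/well, were exposed to compound (pin transfer, 217-fold dilution) for 16 hours at 37C. Cellular ATP was read by CellTiter-Glo luminescence after 30 min at room temperature.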

PGR (gene 5241) = PGR (gene 5241) (UniProt P06401); test: TOX21_PR_BLA_Followup_Antagonist_ratio: Tox21 HEK293 Progesterone Receptor (PR) Antagonism Beta-lactamase Follow-Up Assay, Ratio (AID 2283934)
Outline: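 PR-UAS-bla HEK293T cells, 3,000/well in 2% charcoal-stripped FBS, given compound plus 1nM R5020 agonist for 16 hr at 37C. Beta-lactamase FRET substrate 2 hours, ratio cleaved/uncleaved fluorescence; viability by CellTiter-Glo in same wells.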

[6] = TOX21_PR_BLA_Followup_Agonist_viability: Viability Assessment in the Tox21 HEK293 Progesterone Receptor (PR) Agonism Beta-lactamase Follow-Up Assay (AID 2283935);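 note: signal loss means lower viability so actives are cytotoxic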
Outline: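 PR-UAS-bla HEK293T cells in 2% charcoal-stripped FBS medium, plated 6 hr before compound addition, exposed 16 hr at 37C. Viability read by CellTiter-Glo ATP luminescence after 30 min at room temperature, in the same wells as the beta-lactamase readout.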

[7] = TOX21_PR_LUC_Followup_Antagonist_viability: Viability Assessment in the Tox21 HEK293 Progesterone Receptor (PR) Antagonism Luciferase Follow-Up Assay (AID 2283940)
Outline: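 HEK293-PR-A-luc cells kept in charcoal-stripped FBS medium were plated 5 h before compound addition, then exposed 16 h at 37C; viability read as cellular ATP by luciferase luminescence, loss of signal indicating cytotoxicity.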

[8] = TOX21_p53_BLA_p4_viability: Viability Assessment in the Tox21 HCT-116 p53 Agonism Beta-lactamase Assay, Phase 4 (AID 2283597);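 note: hits lower the luminescence signal meaning cytotoxicity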
Outline: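 HCT-116 p53-bla cells, 4000/well, dosed after 5 h attachment and incubated 16 h at 37 °C, 5% CO2. Viability from CellTiter-Glo ATP luminescence after 30 min at room temperature, taken after the beta-lactamase read; loss of signal indicates cytotoxicity.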

[9] = biological target: Thyroid hormone receptor alpha (Rattus norvegicus) + Thyroid hormone receptor beta (Rattus norvegicus) (UniProt P18113+P63059); test: TOX21_TR_LUC_GH3_Antagonist_Followup: Tox21 GH3 Thyroid Hormone Receptor Antagonism Luciferase Follow-Up Assay (AID 2283942)
Outline: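 Confirmatory qHTS, antagonist mode: T3 (1.0 nM final) + test cpd, 15 conc, 92 uM–5nM final, GH3 rat pituitary line, 24 h, 37C. Luc reporter, RLU vs DMSO.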

THRA (gene 7067) = THRA (gene 7067) (UniProt P10827); test: TOX21_TRA_COA_Antagonist_Followup_ratio: Tox21 Thyroid Hormone Receptor alpha Antagonism through Coactivator Recruitment Follow-Up Assay, Ratio (AID 2283953)
Outline: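 520:495 nm emission ratio (excitation 340 nm) reports fluorescein-SRC-2 peptide recruitment to GST-TRα LBD by TR-FRET with Tb anti-GST antibody. Values were normalized to DMSO (0%) and T3 control wells (100%); loss of signal indicated antagonism.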

THRB (gene 7068) [10] = biological target: THRB (gene 7068) (UniProt P10828); test: TOX21_TRB_BLA_Antagonist_Followup_ratio: Tox21 Thyroid Hormone Receptor beta Antagonism Beta-lactamase (BLA) Follow-Up Assay, Ratio (AID 2283958)
Outline: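 HEK293T cells with a GAL4-TRb LBD fusion and UAS-bla reporter, 3,000 cells/well in phenol red-free DMEM with 2% charcoal-stripped FBS. Exposed 18 h at 37C to 11 concentrations in triplicate; CCF4 460:530 nm ratio after 2 h, DMSO-referenced.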

THRB (gene 7068) [11] = biological target: THRB (gene 7068) (UniProt P10828); test: TOX21_TRB_COA_Antagonist_Followup_ratio: Tox21 Thyroid Hormone Receptor beta Antagonism through Coactivator Recruitment Follow-Up Assay, Ratio (AID 2283967)
Outline: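 Test compound was incubated with 5.0 nM GST-TRβ LBD in 0.10% BSA. Then 200 nM fluorescein-SRC-2 peptide and 2 nM terbium anti-GST antibody were added. TR-FRET (520:495 nm) was measured and normalized to DMSO and T3 controls.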

[12] = biological target: Retinoic acid receptor RXR-alpha (Homo sapiens) (UniProt P19793); test: TOX21_TR_RXR_BLA_Antagonist_Followup_ratio: Tox21 Thyroid Hormone Receptor beta Retinoid X Receptor alpha (RXRa) Antagonism Beta-lactamase (BLA) Follow-Up Assay, Ratio (AID 2283972)
Outline: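 RXRa-UAS-bla HEK293T cells, 2,500/well in phenol red-free DMEM with 2% charcoal-stripped FBS, 5 h attachment, then compounds (11 concentrations, triplicate) for 16 h at 37C; FRET-B/GCCF4-AM substrate 2 h RT; 460:530 nm ratio, loss of signal vs DMSO.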

[13] = CCTE_Harrill_HTTr_Viability_MCF7: CCTE's 6-hour Cell Viability Assessment for the High-Throughput Transcriptomics (HTTr) Platform, in MCF-7 cells cultured in DMEM + 10% fetal bovine serum, Harrill Lab (AID 2284010; active = hit-call score of the fitted dose curve at least 0.9, where 1 is the maximum; inactive = score below 0.9)
Outline: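 MCF-7 cells in DMEM + 10% FBS, 384-well, exposed 6 h to an eight-point dilution series. Membrane integrity scored by high-content imaging of propidium iodide exclusion; bidirectional fit versus DMSO.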

[14] = CCTE_Harrill_HTTr_CellCount_MCF7: CCTE's Cell Proliferation Assessment for the High-Throughput Transcriptomics (HTTr) Platform, Harrill Lab (AID 2284012);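 note: intended direction is loss of nuclei count meaning fewer cells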
Outline: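 MCF7 cells exposed 6 hours to an eight-point dilution series; Hoechst-stained nuclei counted by high-content imaging. Bidirectional curve fitting against DMSO baseline.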

[15] = UKN5_HCS_SBAD2_cell_viability: Viability Assessment in the University of Konstanz (UKN) Leist Lab Neurite Outgrowth Assay in human iPSC-derived immature Dorsal Root Ganglia Neurons (UKN5) (AID 2284056; active = hit-call score of the fitted dose curve at least 0.9, where 1 is the maximum; inactive = score below 0.9)
Outline: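 iPSC-derived immature peripheral neurons (SBAD2) seeded on Matrigel with CHIR99021, SU5402 and DAPT, dosed 1 h later for 24 h. Viability from Hoechst H-33342 and calcein-AM live staining, high-content imaging; bidirectional fit versus DMSO.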

[16] = UKN5_HCS_SBAD2_neurite_outgrowth: University of Konstanz (UKN) Leist Lab Neurite Outgrowth Assay in human iPSC-derived immature Dorsal Root Ganglia Neurons (UKN5) (AID 2284070; active = hit-call score of the fitted dose curve at least 0.9, where 1 is the maximum; inactive = score below 0.9); conditions: actives raise or lower the signal
Outline: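 SBAD2 iPSC-derived immature peripheral neurons on Matrigel, 100.000 cells/cm2, medium with CHIR99021 (1.5 uM), SU5402 (5 uM), DAPT (5 uM); compound added 1 h post-seeding for 24 h. Calcein-AM neurite area by high-content imaging; Hoechst H-33342 viability; bidirectional fit vs DMSO.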

[17] = UKN2_HCS_IMR90_neural_migration: University of Konstanz (UKN) Leist Lab Neural Crest Cell Migration Assay in human induced IMR90 Pluripotent Stem Cells (UKN2) (AID 2284204; active = hit-call score of the fitted dose curve at least 0.9, where 1 is the maximum; inactive = score below 0.9); conditions: actives raise or lower the signal
Outline: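 Migration of human IMR90-derived neural crest cells into a stopper-defined gap is imaged after 24 h chemical treatment. Activity is fitted bidirectionally relative to DMSO.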

[18] = UKN4_HCS_LUHMES_neurite_outgrowth: University of Konstanz (UKN) Leist Lab Neurite Outgrowth Assay in human LUHMES cells (UKN4) (AID 2284206; active = hit-call score of the fitted dose curve at least 0.9, where 1 is the maximum; inactive = score below 0.9); conditions: actives raise or lower the signal
Outline: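 Human LUHMES neuronal precursors, differentiated 2 days then replated without cAMP and GDNF, exposed to compounds for 24 h. Neurite area imaged by high-content microscopy after calcein-AM live staining; Hoechst H-33342 for viability; bidirectional fit versus DMSO.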

[19] = UKN2_HCS_IMR90_cell_viability: Viability Assessment in the University of Konstanz (UKN) Leist Lab Neural Crest Cell Migration Assay in human induced IMR90 Pluripotent Stem Cells (UKN2) (AID 2284233; active = hit-call score of the fitted dose curve at least 0.9, where 1 is the maximum; inactive = score below 0.9;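 note: viability of neural crest cells differentiated from IMR90 iPSC measured by calcein-AM fluorescence imaging; cells exposed to compound for 24 h after a 24 h migration phase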)
Outline: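 Human IMR90-derived neural crest cells were allowed to migrate for 24 h into a cell-free zone, then exposed to test chemicals for 24 h. Calcein-AM and Hoechst staining with high-content imaging gave viability, analysed against DMSO baseline.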

Measured: AC50

Chain of Cellular tumor antigen p53 (Homo sapiens) (P04637 whole entry, looked up): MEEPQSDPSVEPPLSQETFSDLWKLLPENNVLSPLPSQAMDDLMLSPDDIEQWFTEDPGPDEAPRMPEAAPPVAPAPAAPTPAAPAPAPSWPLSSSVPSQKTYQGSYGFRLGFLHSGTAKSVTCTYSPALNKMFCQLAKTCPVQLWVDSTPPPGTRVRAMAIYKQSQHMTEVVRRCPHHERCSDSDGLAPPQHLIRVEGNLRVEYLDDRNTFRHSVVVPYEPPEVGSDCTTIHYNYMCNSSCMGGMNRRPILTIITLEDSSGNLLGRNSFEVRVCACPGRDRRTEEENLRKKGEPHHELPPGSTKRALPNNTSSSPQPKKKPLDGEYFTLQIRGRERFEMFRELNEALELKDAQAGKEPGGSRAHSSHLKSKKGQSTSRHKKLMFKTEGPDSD
Chain of THRB (gene 7068) (P10828 whole entry, looked up, the tested form may be a part): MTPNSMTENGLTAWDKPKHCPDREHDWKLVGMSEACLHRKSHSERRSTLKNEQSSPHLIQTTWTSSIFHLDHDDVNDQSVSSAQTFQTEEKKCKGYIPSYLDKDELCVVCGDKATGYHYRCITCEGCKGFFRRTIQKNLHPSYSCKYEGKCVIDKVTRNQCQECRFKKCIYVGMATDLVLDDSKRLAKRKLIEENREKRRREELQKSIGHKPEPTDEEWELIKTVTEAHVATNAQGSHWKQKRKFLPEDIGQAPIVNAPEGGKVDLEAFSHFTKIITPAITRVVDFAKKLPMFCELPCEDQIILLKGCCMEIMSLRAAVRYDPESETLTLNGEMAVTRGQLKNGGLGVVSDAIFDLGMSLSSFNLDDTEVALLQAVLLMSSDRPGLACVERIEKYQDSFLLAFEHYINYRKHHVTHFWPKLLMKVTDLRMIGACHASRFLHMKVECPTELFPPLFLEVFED
Chain of PGR (gene 5241) (P06401 whole entry, looked up): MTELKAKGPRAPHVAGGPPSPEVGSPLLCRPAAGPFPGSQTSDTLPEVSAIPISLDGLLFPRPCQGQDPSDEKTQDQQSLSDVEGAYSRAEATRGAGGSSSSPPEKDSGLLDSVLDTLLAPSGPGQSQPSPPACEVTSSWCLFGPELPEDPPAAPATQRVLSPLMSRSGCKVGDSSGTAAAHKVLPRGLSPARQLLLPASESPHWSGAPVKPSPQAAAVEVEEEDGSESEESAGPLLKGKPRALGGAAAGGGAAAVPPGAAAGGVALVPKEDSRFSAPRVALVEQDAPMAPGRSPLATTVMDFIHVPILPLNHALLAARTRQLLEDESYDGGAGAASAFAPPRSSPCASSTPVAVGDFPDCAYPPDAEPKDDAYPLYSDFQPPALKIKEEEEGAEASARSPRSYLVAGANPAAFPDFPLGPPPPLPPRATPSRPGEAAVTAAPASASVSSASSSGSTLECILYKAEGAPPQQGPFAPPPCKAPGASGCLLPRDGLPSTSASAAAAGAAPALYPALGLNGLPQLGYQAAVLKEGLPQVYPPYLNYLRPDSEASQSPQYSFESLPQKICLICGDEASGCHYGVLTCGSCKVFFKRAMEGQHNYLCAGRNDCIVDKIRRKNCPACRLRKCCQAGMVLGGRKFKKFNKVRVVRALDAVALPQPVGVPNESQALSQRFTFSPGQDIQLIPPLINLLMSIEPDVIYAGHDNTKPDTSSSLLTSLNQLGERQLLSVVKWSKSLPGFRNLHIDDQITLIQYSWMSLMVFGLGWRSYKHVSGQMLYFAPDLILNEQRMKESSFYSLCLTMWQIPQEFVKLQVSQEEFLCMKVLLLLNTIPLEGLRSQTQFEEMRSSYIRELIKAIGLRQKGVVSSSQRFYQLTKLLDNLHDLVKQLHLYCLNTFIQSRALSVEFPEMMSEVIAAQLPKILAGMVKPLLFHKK
Chain of Retinoic acid receptor RXR-alpha (Homo sapiens) (P19793 whole entry, looked up): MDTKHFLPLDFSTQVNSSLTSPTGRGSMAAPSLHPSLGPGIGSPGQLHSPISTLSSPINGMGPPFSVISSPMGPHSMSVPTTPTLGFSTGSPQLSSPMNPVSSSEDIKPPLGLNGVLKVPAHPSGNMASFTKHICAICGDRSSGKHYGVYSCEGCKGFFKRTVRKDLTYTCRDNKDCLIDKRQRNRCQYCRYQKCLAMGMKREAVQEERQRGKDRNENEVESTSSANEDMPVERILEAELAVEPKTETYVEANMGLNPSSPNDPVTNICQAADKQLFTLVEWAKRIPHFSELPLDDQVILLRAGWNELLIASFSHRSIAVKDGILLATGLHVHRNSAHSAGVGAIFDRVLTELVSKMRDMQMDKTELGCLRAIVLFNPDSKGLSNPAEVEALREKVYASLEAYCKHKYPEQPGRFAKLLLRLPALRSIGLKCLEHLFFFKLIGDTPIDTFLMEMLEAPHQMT
Chain of THRA (gene 7067) (P10827 whole entry, looked up, the tested form may be a part): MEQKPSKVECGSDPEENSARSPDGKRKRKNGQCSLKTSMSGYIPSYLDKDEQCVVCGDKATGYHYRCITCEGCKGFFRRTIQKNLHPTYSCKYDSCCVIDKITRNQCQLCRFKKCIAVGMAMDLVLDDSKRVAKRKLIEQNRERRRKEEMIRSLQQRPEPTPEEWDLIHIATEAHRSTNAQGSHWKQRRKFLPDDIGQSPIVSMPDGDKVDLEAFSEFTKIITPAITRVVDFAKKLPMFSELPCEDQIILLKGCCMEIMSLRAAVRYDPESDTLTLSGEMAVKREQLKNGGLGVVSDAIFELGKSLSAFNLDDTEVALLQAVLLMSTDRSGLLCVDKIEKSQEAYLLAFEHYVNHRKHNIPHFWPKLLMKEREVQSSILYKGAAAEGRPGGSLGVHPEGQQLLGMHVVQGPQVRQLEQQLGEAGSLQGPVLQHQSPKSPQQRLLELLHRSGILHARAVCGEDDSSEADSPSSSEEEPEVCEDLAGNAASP

CCC(N)Cc1c[nH]c2ccccc12 (centres undefined)
inactive: [1] | [2] | [3] | [4]

S=C=NCc1ccccc1
inactive: [1] | [3] | [5] | [4]
active: [2] 42.9 µM

O=C(N[C@H]1N=C(c2ccccc2F)c2cccc3c2N(CC3)C1=O)c1cc2ccccc2[nH]1
inactive: [1] | [2] | [3] | [4]

COc1ccc(C(CN(C)C)C2(O)CCCCC2)cc1 (centres undefined)
inactive: [1] | [2] | [3] | [5] | [4]

Oc1cccc(Cl)c1Cl
inactive: [1] | [2] | [3] | [5] | [4]

CC(NC(C)(C)C)C(=O)c1cccc(Cl)c1 (centres undefined)
inactive: [1] | [2] | [3] | [4]

CON(C)C(=O)Nc1ccc(Cl)cc1
inactive: [1] | [2] | [3] | [4]

C[C@]12C=CC(=O)C=C1CC[C@@H]1[C@@H]2CC[C@@]2(C)[C@H]1CC[C@]2(C)O
inactive: [1] | [2] | [3] | [4] | PGR (gene 5241) | [6] | [7]

CC(=O)OO
inactive: [1] | [2] | [3] | [4]

N#C/C=C/C#N
active: [2] 93.4 µM
inactive: [1] | [3]

CC(C)=CCN1CC[C@@]2(C)c3cc(O)ccc3C[C@@H]1[C@@H]2C
inactive: [2] | [5] | [4]
active: [1] 86.2 µM

CN1CCc2cc3c(cc2C1O)OCO3 (centres undefined)
inactive: [5]
active: [1] 46.3 µM | [2] 61.2 µM | [3] 46.3 µM

CCCC[n+]1cccc(C)c1
inactive: [1] | [2] | [3] | [4]

CCS(=O)(=O)C(C)(C)S(=O)(=O)CC
inactive: [1] | [2] | [3] | [4]

c1ccc2c(c1)OCC(C1=NCCN1)O2 (centres undefined)
inactive: [1] | [2] | [8] | [4]

CCCCCCCCn1cc[n+](C)c1
inactive: [3] | [4]
active: [1] 9.49 µM [middle of 4 runs] | [2] 14.7 µM [middle of 4 runs]

OC(c1ccccc1)(c1ccccc1)C1CCNCC1
inactive: [1] | [2] | [3] | [4]

O=C1OC(c2ccc(O)c(S(=O)(=O)O)c2)(c2ccc(O)c(S(=O)(=O)O)c2)c2c(Br)c(Br)c(Br)c(Br)c21
inactive: [1] | [2] | [5] | [4]

COc1ccc(C(=O)c2c(C)n(CCN3CCOCC3)c3ccccc23)cc1
inactive: [1] | [2] | [3] | [4]

CN(C)CCc1c[nH]c2ccc(O)cc12
inactive: [1] | [2] | [3]

O=Cc1ccc(Cl)cc1Cl
inactive: [1] | [2] | [3] | [5] | [4]

CCCCCCCCCBr
inactive: [1] | [2] | [5]

C=CCC1([C@H](C)CCC)C(=O)NC(=O)NC1=O
inactive: [1] | [2] | [3] | [5] | [4]

CSSC
inactive: [1] | [2] | [5]

COc1cc([C@@H]2c3cc4c(cc3[C@@H](O)[C@H]3COC(=O)[C@H]23)OCO4)cc(OC)c1O
active: [1] 35.5 µM | THRB (gene 7068) [10] 0.653 µM
inactive: [2] | [3] | [4] | [9] | THRA (gene 7067) | THRB (gene 7068) [11] | [12]

CCOc1cc(OP(=S)(OC)OC)nc(CC)n1
inactive: [1] | [2] | [4]

C[N+]1(C)[C@@H]2CC[C@H]1CC(OC(=O)C(CO)c1ccccc1)C2 (some centres undefined)
inactive: [1] | [2] | [3] | [4]

CN1c2ccccc2C(NCCCCCCC(=O)O)c2ccc(Cl)cc2S1(=O)=O (centres undefined)
inactive: [1] | [2] | [3] | [4]

CCCC[N+]1(C)CCCC1 (tested in a mixture with another compound)
inactive: [1] | [2] | [3]
active: [4] 86.9 µM

CCOP(=O)(OCC)OP(=O)(OCC)OCC
inactive: [1] | [3] | [4]

CC(C)=CCOc1c2occc2cc2ccc(=O)oc12
inactive: [1] | [8] | [3] | [5] | [4]

COc1cccc([C@@]2(O)CCCC[C@@H]2CN(C)C)c1
inactive: [1] | [2] | [4] | [13] | [14]

CN[C@@H](C)Cc1ccccc1
inactive: [1] | [8] | [15] | [16] | [17] | [18] | [19]
